This is a sample that favours compounds with a hit; in the whole collection about 4.5% have one here.
Efflux pump mplx: antifungal efflux pump inhibition, Nile Red retention; S. cerevisiae Candida pump triplex; inhibition, % at 10 µM; actives 0.44% (n = 330,000); AID 485275;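 active means plate passing quality check with inhibition over a set limit, or well fluorescence over plate mean plus 4 SD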;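 further: Nile Red retained in pooled yeast measured as flow cytometry median fluorescence; 0% = buffer negative control and 100% = Enniatin B positive control; higher means more Nile Red kept so more efflux inhibition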
HDAC3 inhib: human HDAC3 inhibition; recombinant HDAC3, fluorogenic peptide/trypsin coupled, fluorescence; inhibition, % at 8.3 µM; actives 0.15% (n = 320,000); in the data active means inhibition above about 26%, passing the limit was not always enough
ALR inh: blocks human ALR sulfhydryl oxidase activity; actives 3.8% (n = 290,000); AID 485317; P55789; purified ALR, DTT oxidation, H2O2 HRP-luminol luminescence; inhibition, % (test concentration not listed);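 active means mean replicate inhibition above about 79%, with every replicate also reaching it, limit read from the data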
GRK2 inh: inhibitors of human GRK2 displacing RNA aptamer. P25098. bead flow cytometry, FAM-aptamer displacement from GRK2. inhibition of aptamer binding, % at 10 µM. actives 0.59% (n = 330,000);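 active means inhibition of aptamer binding above 40%, roughly 3 SD of noise, on plates passing a quality check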;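 further: median bead fluorescence of bound FAM aptamer so fluorescent compounds give negative values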
Rce1 inhib: yeast Ras-converting enzyme inhibition; calls only; yeast membranes, quenched prenylated peptide cleavage fluorescence; actives 0.27% (n = 290,000); Q03530;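 active means fall in fluorescence gain of 50% or more versus controls, with final raw signal at or below 3038400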;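 further: plate controls were neutral control wells for no effect and wells lacking membranes for full effect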
Rtt109 Vps75: blocks Candida albicans Rtt109/Vps75 acetyltransferase activity; purified Rtt109/Vps75, ThioGlo CoA-SH fluorescence, 4 h; actives 0.16% (n = 330,000); AID 540336; inhibition, % at 34.9 µM;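 active means inhibition of at least 50% in every replicate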
Target sequence (Q5AAJ8 whole entry, looked up): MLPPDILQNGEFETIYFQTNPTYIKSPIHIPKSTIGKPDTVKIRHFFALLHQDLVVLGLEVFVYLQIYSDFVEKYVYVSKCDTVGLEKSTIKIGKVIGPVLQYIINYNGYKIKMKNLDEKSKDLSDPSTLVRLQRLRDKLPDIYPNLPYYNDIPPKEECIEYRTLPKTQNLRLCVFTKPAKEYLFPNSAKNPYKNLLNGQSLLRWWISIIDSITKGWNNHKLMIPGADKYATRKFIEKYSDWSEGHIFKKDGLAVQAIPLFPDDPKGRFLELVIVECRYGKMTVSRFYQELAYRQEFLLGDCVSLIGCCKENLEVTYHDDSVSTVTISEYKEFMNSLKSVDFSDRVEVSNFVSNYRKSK
Numbers without * were called inactive.

How did O=C1c2c(O)cc(O)cc2O[C@H](c2ccc(O)c(O)c2)[C@H]1O do in these assays?
Efflux pump mplx: 0; HDAC3 inhib: 2; ALR inh: 99*; GRK2 inh: 0; Rce1 inhib: inactive; Rtt109 Vps75: 6

How did Cc1csc(Nc2ccccc2)n1 do in these assays?
Efflux pump mplx: 0; HDAC3 inhib: 0; ALR inh: 98*; GRK2 inh: 0; Rce1 inhib: inactive; Rtt109 Vps75: 5

Results for Cc1cccc(NC(=O)c2nc[nH]c2C(=O)N[C@@H](Cc2ccccc2)C(=O)OC(C)(C)C)c1 ?
Efflux pump mplx: 0; HDAC3 inhib: -5; ALR inh: -3; GRK2 inh: 2; Rce1 inhib: inactive; Rtt109 Vps75: -3

Results for CN(C(=O)N1CCN(S(=O)(=O)c2ccccc2)CC1)c1ccccc1 ?
Efflux pump mplx: 0; HDAC3 inhib: 3; ALR inh: -2; GRK2 inh: 0; Rce1 inhib: inactive; Rtt109 Vps75: 0

How did COc1ccc(C(=O)N/N=C/c2c[nH]c3ccccc23)cc1 do in these assays?
Efflux pump mplx: 0; HDAC3 inhib: 10; ALR inh: 12; GRK2 inh: 0; Rce1 inhib: inactive; Rtt109 Vps75: 7

What do the screens show for `Cc1ccc(C(=O)Nc2c(C)n(C)n(-c3ccccc3)c2=O)cc1`?
Efflux pump mplx: 0; HDAC3 inhib: 2; ALR inh: -3; GRK2 inh: 1; Rce1 inhib: inactive; Rtt109 Vps75: -4

What do the screens show for `Nc1ncc2c(n1)-c1ccoc1CC2`?
Efflux pump mplx: 0; HDAC3 inhib: -7; ALR inh: 89*; GRK2 inh: 0; Rce1 inhib: inactive; Rtt109 Vps75: -1

How did CCOc1ccc(CCNC(=O)CSCC(=O)Nc2ccc(OC)cc2)cc1OCC do in these assays?
Efflux pump mplx: 0; HDAC3 inhib: 5; GRK2 inh: 7; Rtt109 Vps75: 2

How did CCOC(=O)c1sc(N)c(C#N)c1CSc1nc2ccc(C)cc2[nH]1 do in these assays?
Efflux pump mplx: 0; HDAC3 inhib: 5; ALR inh: 91*; GRK2 inh: 2; Rce1 inhib: inactive; Rtt109 Vps75: -6

What do the screens show for `C=CC#CC1(O)CC(C)N(C)CC1C` (stereo not drawn)?
Efflux pump mplx: 0; HDAC3 inhib: 3; ALR inh: -3; GRK2 inh: 0; Rce1 inhib: inactive; Rtt109 Vps75: 0

Results for O=C(C1CCCO1)N1CCN(Cc2c(O)ccc3ccccc23)CC1 (stereo not drawn) ?
Efflux pump mplx: 0; HDAC3 inhib: -8; ALR inh: 44; GRK2 inh: 0; Rce1 inhib: inactive; Rtt109 Vps75: 142*

What do the screens show for `Cc1ccc(NC2c3ccccc3C(=O)N2CCN2CCOCC2)cc1` (stereo not drawn)?
Efflux pump mplx: 0; HDAC3 inhib: 0; ALR inh: 98*; GRK2 inh: 4; Rce1 inhib: inactive; Rtt109 Vps75: -5

How did COc1ccc2cc(C(=O)C3CCCN(C(=O)c4ccnn4C)C3)ccc2c1 (stereo not drawn) do in these assays?
Efflux pump mplx: 0; HDAC3 inhib: -71; ALR inh: -17; GRK2 inh: 3; Rce1 inhib: inactive; Rtt109 Vps75: -9

How did CCOc1ccccc1NC(=S)N1CCN(c2cccc(OC)c2)CC1 do in these assays?
Efflux pump mplx: 0; HDAC3 inhib: -2; ALR inh: 98*; GRK2 inh: 2; Rce1 inhib: inactive; Rtt109 Vps75: -5

Results for Cc1nn(-c2ccccc2)c(N2CCCC2)c1/C=N/NC(=O)c1cc2ccccc2cc1O ?
Efflux pump mplx: 0; HDAC3 inhib: 0; ALR inh: 7; GRK2 inh: 66*; Rce1 inhib: inactive; Rtt109 Vps75: 4

Results for CCOC(=O)c1ccc(NC(=O)CSc2nc3c(c(=O)n2CC)SC(C)C3)cc1 (stereo not drawn) ?
Efflux pump mplx: 0; ALR inh: 99*; GRK2 inh: 1; Rce1 inhib: inactive; Rtt109 Vps75: 1

What do the screens show for `CCN(CC)CCN1C(=O)C(=O)/C(=C(/O)c2ccc(OC(C)C)cc2)C1c1cccs1` (stereo not drawn)?
Efflux pump mplx: 0; HDAC3 inhib: 3; ALR inh: 2; GRK2 inh: 0; Rce1 inhib: inactive; Rtt109 Vps75: 6

Source: PubChem (several laboratories)
